Source: the supplement of paper PMC10849652
Of roughly 7,900 targets only a part is listed; those with a hit were picked by preference. About 0.6% of all pairs of compound and target were hits.

Assays:
Test in all cases: log2 fold change, soluble protein after heating vs DMSO (PISA); higher = thermal stabilisation; K562 cells, 10 uM, 30 min; active = over 0.2 and 3.5 SD of the protein, either way, in both replicates (recomputed)
[1] = compound: C1=CC=C(C=C1)[C@H](COC2=CC3=C(C=C2)NC(=O)N3)NC(=O)C4=CC=CN(C4=O)CC5=CC(=C(C=C5)F)F
Summary of the method: (§1)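 Thermal stability values are relative to control samples and come from duplicates. They are expressed as log2 fold changes. For measurement, K562 cells (2×10^6 cells/mL) received 10 μM compound for 30 min, and aliquots were heated for 3 min over 48°C-58°C, pooled, and extracted at 4°C in PBS with 0.5% NP-40. Soluble protein, the supernatant after 21,000xg for 90 min, was quantified by TMTpro 16plex LC-MS/MS with equalised channel sums.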

[2] = compound: CC1=C(SC2=C1C(=N[C@H](C3=NN=C(N32)C)CC(=O)N)C4=CC=C(C=C4)Cl)C
Summary of the method: as §1

[3] = compound: CC1=C2C(=CC=C1)N=C(N(C2=O)C3=CC=CC=C3C)CN4C=NC5=C(N=CN=C54)N
Summary of the method: as §1

[4] = compound: Cc1sc2c(c1C)C(c1ccc(Cl)cc1)=N[C@@H](CC(=O)OC(C)(C)C)c1nnc(C)n1-2
Summary of the method: as §1

[5] = compound: c1ccc([C@@H]2C[C@H]2NC2CCNCC2)cc1
Summary of the method: as §1

Measured: log2 fold change

DIAPH1 (UniProt O60610)
UniProt O60610, sequence (O60610 whole entry, looked up): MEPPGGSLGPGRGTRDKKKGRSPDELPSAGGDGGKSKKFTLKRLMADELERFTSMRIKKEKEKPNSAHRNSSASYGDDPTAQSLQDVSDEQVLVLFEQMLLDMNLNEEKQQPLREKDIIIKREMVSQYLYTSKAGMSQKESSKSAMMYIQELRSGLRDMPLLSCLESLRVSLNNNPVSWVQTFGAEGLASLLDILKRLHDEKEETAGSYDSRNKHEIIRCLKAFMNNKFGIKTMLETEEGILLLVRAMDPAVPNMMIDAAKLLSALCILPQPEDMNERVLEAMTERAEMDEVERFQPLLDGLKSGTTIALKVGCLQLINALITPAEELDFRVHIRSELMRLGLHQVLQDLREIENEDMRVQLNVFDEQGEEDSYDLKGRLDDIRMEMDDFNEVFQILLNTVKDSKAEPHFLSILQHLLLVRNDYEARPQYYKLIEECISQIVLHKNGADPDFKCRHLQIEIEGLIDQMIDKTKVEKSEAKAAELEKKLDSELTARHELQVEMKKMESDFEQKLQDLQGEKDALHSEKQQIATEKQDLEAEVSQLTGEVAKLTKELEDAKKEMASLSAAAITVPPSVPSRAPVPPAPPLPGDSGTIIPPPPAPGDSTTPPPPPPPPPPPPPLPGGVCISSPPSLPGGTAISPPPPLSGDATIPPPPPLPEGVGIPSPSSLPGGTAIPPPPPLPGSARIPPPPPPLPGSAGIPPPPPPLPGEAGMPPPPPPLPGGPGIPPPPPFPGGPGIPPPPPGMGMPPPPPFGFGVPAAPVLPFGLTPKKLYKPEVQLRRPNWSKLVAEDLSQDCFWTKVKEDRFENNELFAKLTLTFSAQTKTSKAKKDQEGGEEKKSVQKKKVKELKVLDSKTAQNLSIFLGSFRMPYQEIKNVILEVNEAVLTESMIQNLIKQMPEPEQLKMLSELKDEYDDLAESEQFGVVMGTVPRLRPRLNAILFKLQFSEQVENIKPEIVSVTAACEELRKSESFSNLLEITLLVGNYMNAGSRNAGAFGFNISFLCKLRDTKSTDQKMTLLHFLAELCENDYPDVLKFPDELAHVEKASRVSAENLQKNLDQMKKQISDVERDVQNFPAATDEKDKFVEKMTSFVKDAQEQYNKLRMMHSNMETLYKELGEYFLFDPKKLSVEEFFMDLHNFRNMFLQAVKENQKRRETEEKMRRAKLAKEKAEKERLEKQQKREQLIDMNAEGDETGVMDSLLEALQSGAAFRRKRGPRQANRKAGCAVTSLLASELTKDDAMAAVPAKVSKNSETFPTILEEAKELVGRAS
inactive: [1] -0.073 | [2] -0.027 | [3] 0.026 | [4] 0.049 | [5] -0.018

CYFIP1 (UniProt Q7L576)
inactive: [1] 0.009 | [2] 0.005 | [3] -0.009 | [4] -0.005 | [5] -0.029

DDX46 (UniProt Q7L014)
inactive: [1] -0.059 | [2] 0.09 | [3] 0.184 | [4] -0.064 | [5] 0

EXOC2 (UniProt Q96KP1)
UniProt Q96KP1, sequence (Q96KP1 whole entry, looked up): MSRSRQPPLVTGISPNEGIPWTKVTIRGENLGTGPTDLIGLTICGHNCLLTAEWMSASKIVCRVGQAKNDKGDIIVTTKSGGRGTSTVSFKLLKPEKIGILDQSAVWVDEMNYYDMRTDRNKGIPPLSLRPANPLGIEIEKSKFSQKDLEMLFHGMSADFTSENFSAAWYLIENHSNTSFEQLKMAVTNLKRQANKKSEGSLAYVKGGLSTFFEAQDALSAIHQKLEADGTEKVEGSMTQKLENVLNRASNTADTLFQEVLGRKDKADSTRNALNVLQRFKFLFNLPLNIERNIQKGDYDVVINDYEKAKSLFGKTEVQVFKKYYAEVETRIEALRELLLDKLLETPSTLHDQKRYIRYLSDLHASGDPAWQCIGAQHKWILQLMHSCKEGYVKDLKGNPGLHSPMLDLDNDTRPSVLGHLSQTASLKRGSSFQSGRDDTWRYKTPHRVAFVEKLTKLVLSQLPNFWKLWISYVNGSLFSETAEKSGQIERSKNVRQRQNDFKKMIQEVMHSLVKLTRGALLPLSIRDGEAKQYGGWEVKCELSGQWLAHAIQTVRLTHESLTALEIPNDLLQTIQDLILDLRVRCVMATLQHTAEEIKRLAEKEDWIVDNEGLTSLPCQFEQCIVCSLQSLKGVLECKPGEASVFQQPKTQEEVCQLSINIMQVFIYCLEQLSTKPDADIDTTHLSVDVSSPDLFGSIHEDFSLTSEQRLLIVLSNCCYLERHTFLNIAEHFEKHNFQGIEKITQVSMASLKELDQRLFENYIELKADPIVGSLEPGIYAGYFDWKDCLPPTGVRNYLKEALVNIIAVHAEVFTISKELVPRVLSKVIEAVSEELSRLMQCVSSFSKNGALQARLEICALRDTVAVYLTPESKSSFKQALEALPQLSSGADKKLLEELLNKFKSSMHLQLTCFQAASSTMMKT
inactive: [1] -0.054 | [2] 0.025 | [3] 0.03 | [4] 0.033 | [5] 0.011

FAM114A2 (UniProt Q9NRY5)
UniProt Q9NRY5, sequence (Q9NRY5 whole entry, looked up): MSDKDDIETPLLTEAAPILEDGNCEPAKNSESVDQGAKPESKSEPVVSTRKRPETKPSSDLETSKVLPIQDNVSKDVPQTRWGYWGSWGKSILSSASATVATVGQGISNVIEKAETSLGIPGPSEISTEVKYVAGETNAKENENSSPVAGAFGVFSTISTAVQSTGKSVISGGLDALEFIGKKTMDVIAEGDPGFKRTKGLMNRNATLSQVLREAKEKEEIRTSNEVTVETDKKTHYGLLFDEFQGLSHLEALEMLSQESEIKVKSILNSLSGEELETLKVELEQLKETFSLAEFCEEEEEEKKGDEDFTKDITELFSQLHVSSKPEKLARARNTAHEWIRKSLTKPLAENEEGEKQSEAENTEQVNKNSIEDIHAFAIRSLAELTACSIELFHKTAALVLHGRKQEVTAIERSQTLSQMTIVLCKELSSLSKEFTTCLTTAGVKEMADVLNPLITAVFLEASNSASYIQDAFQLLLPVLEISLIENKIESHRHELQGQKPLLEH
inactive: [1] -0.046 | [2] 0.047 | [3] 0.018 | [4] 0.033 | [5] 0.006

CTSC (UniProt P53634)
UniProt P53634, sequence (P53634 whole entry, looked up): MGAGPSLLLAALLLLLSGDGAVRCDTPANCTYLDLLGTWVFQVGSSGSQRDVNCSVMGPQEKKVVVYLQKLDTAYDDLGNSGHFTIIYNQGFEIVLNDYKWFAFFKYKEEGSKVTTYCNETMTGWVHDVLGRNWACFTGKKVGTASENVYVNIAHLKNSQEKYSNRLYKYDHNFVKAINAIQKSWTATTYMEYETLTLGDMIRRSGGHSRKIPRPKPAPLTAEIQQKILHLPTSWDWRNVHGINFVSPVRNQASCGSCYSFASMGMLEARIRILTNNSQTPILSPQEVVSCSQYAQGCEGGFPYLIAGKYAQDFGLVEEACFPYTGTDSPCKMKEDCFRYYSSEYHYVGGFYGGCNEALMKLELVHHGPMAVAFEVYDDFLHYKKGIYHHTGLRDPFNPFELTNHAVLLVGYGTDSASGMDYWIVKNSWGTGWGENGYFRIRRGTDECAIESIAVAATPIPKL
inactive: [1] 0.018 | [2] -0.012 | [3] -0.039 | [4] -0.01 | [5] 0.056

DDX5 (UniProt P17844)
UniProt P17844, sequence (P17844 whole entry, looked up): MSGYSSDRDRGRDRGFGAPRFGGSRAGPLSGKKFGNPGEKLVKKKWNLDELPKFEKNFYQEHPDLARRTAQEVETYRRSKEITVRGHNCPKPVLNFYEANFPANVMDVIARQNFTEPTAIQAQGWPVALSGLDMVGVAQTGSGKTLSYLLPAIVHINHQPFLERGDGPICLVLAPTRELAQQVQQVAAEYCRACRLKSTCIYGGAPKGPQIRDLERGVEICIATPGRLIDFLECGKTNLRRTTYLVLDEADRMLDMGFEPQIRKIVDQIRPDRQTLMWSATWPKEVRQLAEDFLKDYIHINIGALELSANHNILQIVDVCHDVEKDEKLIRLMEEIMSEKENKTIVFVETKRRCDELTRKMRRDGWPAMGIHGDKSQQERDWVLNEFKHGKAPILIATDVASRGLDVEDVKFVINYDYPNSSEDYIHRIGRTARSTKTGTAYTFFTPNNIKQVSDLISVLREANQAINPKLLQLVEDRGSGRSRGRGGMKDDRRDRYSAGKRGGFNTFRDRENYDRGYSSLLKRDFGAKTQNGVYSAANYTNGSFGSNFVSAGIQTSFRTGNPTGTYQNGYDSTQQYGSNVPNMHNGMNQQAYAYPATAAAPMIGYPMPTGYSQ
inactive: [1] -0.061 | [2] 0.008 | [3] 0.067 | [4] -0.027 | [5] 0.038

ERLIN1 (UniProt O75477)
UniProt O75477, sequence (O75477 whole entry, looked up): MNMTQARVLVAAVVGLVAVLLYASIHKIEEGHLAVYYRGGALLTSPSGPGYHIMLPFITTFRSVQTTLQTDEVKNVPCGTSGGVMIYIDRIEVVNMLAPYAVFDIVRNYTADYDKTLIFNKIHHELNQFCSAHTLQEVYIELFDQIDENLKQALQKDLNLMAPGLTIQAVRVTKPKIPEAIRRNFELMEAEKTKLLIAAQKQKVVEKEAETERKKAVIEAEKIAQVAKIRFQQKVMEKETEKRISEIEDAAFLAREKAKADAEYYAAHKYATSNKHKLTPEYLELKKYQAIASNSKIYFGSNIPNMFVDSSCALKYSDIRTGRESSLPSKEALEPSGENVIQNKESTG
inactive: [1] -0.007 | [2] -0.036 | [3] 0.002 | [4] -0.038 | [5] -0.026

ERCC6 (UniProt Q03468)
inactive: [1] 0.013 | [2] -0.025 | [3] -0.018 | [4] -0.008 | [5] 0.151
